This passage reports growth inhibition results from PubChem BioAssay (NCI).

Compounds without any hit were thinned out: in the full panel of roughly 79,000, 15% have a hit. A number with no mark means an inactive call. Activity calls are given as the source filed them. No stated cut-off is given here; in the data, active means growth inhibition above about 70%; inactive means the rest.

Assay [1] is described as follows: NCI Yeast Anticancer Drug Screen. Data for the rad50 strain (AID 155).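 Further: 0% = growth of vehicle-only cultures of the same strain.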 The conditions noted are these: S. cerevisiae rad50 strain growth inhibition; at 50.0 µM; hits give high values. An outline of the steps: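 DNA repair mutant yeast, compound exposure, growth read-out; inhibition is taken relative to vehicle.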
Assay [2] in a line: NCI Yeast Anticancer Drug Screen. Data for the mec2-1 strain (AID 157). As to conditions: S. cerevisiae mec2-1 strain, at 50.0 µM, hits give high values. An outline of the steps: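 Yeast mec2-1 mutant treated with compound. Readout: growth inhibition vs vehicle controls.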
A short description of assay [3]: NCI Yeast Anticancer Drug Screen. Data for the sgs1 mgt1 strain (AID 161).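 Further: 0% = growth of cultures given vehicle only.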 The conditions noted are these: S. cerevisiae sgs1 mgt1 strain, at 50.0 µM, hits give high values. A digest of the protocol: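 Test agents were incubated with a DNA-repair-mutant yeast strain. Growth was then read and compared against vehicle-treated controls.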
Assay [4] can be described thus: NCI Yeast Anticancer Drug Screen. Data for the cln2 rad14 strain (AID 165).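 Further: 0% = growth equal to vehicle treated cultures.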 The conditions noted are these: S. cerevisiae cln2 rad14 strain, at 50.0 µM, hits give high values. A digest of the protocol:
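cln2 rad14 yeast strain; compound exposure; growth inhibition read vs vehicle controls.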

A short description of assay [5]: NCI Yeast Anticancer Drug Screen. Data for the bub3 strain (AID 167). The conditions noted are these: S. cerevisiae bub3 mutant strain, at 50.0 µM, hits give high values. An outline of the steps:
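In this screen, a yeast mutant lacking normal mitotic checkpoint function is challenged with compound. Relative growth versus vehicle gives the inhibition value.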

A short description of assay [6]: NCI Yeast Anticancer Drug Screen. Data for the mlh1 rad18 strain (AID 175). The conditions noted are these: S. cerevisiae mlh1 rad18 strain growth inhibition; at 50.0 µM; hits give high values. An outline of the steps: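 Yeast w/ defined DNA-repair lesions; compound exposure; growth vs vehicle controls → % inhibition.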

On to `COc1ccc(C(O)(C(=O)OCCSC)c2ccc(OC)cc2)cc1`, for which the growth inhibition in assay [1] was -5.1%; in assay [2], 2.85%; in assay [3], -2.6%; in assay [4], -21.5%; in assay [5], 9%; in assay [6], 0.1%.

`O=P(Nc1ccccc1)(Oc1ccccc1)N(CCCl)CCCl` (stereo unspecified): the growth inhibition in assay [1] was 29.4%; in assay [2] it was -10%; in assay [3], 1.2%; in assay [4], 24.2%; in assay [5], 7.7%; in assay [6], 20.6%.

On to `N#C[CH2][Sn]([c]1ccccc1)([c]1ccccc1)[c]1ccccc1`, for which the growth inhibition in assay [1] was 98.8% (active); in assay [2], 98.8% (active); in assay [3], 99% (active); in assay [4], 98% (active); in assay [5], 98.5% (active); in assay [6], 98.9% (active).

With `[N-]=[N+]=Nc1ccnc2cc(Cl)ccc12`, the growth inhibition is -29.9% in assay [1]; -5.55% in assay [2]; -9.05% in assay [3]; -68% in assay [4]; -5.45% in assay [5]; -10.7% in assay [6].

Turning to `O=C(NC1=NN(Cc2ccccc2)C(=O)C1)c1ccc(S(=O)(=O)F)cc1`, the growth inhibition in assay [1] was -0.35%; in assay [2], -14.9%; in assay [3], 19.6%; in assay [4], 9.55%; in assay [5] it was 9.8%; in assay [6], 11.6%.

Regarding `O=C(O)CCc1ccc(NP(=O)(Oc2ccccc2)N(CCCl)CCCl)cc1` (stereo unspecified), the growth inhibition was 8.05% in assay [1]; 6.65% in assay [2]; 15.1% in assay [3]; 14.7% in assay [4]; 2.3% in assay [5]; -20.2% in assay [6].

Consider `O=c1[nH]cc(Cn2cccc3c(=O)ncnc2-3)c(=O)[nH]1`, for which the growth inhibition was 14.9% in assay [1]; 5.05% in assay [2]; -4.45% in assay [3]; -43.5% in assay [4]; -16.7% in assay [5]; -5.7% in assay [6].

Regarding `CC(=O)OC(C[N+](=O)[O-])C(Cl)(Cl)Cl` (stereo unspecified), the growth inhibition in assay [1] is 5.7%; in assay [2], 3.25%; in assay [3] it was 2.25%; in assay [4], -0.7%; in assay [5] it was 8.4%; in assay [6], 2.95%.

In the case of `O=NNc1cncc(Cl)n1`, the growth inhibition in assay [1] was -11.2%; in assay [2], -3.5%; in assay [3], -5.35%; in assay [4], -17.9%; in assay [5], -0.4%; in assay [6], -6.05%.

As for `Cc1ccc2c3c(c(=O)oc2c1)[C@H](C)C[C@@](C)(CO)O3`, the growth inhibition was -8.35% in assay [1]; 1.9% in assay [2]; 9.8% in assay [3]; -5.4% in assay [4]; 3.7% in assay [5]; -7.35% in assay [6].

For the compound `C=C(CC(=O)O)C(=O)O`, the growth inhibition is -2.25% in assay [1]; 2.8% in assay [2]; -3.85% in assay [3]; 6.2% in assay [4]; 6.05% in assay [5]; 4.9% in assay [6].

`Cc1cc(CCl)cc(=O)[nH]1`: the growth inhibition was -9.75% in assay [1]; -0.7% in assay [2]; -7.55% in assay [3]; -8.9% in assay [4]; -20.6% in assay [5]; 12.2% in assay [6].

Consider `O=C(CN1C(=O)c2ccccc2C1=O)OCCNCCCl`, for which the growth inhibition in assay [1] was 98.2% (active); in assay [2], 96.5% (active); in assay [3], 98.1% (active); in assay [4], 95.9% (active); in assay [5] it was 97.4% (active); in assay [6], 98.5% (active).

`CSC(SC)=C(C(=O)O)P(=O)(O)O`: the growth inhibition in assay [1] was -32.4%; in assay [2] it was -3.05%; in assay [3], -8.2%; in assay [4] it was 19.1%; in assay [5] it was -9.8%; in assay [6] it was -16.6%.

In the case of `OCCN=Cc1c[nH]c2ccccc12`, the growth inhibition in assay [1] is -49.9%; in assay [2], -42.9%; in assay [3] it was -28.1%; in assay [4], 3.85%; in assay [5] it was -42.5%; in assay [6], -13.9%.

`CCCCN(CCCC)C(=O)C1C=C2c3cccc4[nH]cc(c34)CC2N(C)C1` (stereo unspecified): the growth inhibition in assay [1] is -0.85%; in assay [2], -1.3%; in assay [3], -11.2%; in assay [4], -13.2%; in assay [5], 6.65%; in assay [6], 37.4%.

`COc1cc2c3c(c1OC)Oc1ccc(cc1)CC1c4c(cc(OC)c(OC)c4Oc4ccc(cc4)CC3N(C)CC2)CCN1C` (stereo unspecified): the growth inhibition in assay [1] was 2.75%; in assay [2], 11.9%; in assay [3] it was -11.3%; in assay [4] it was -8%; in assay [5] it was -13.6%; in assay [6], -3.65%.

Take `Cc1nc2ccc(Br)cc2c(=O)n1-c1nnc(C(C)(C)C)s1`: the growth inhibition in assay [1] was -10.9%; in assay [2], -40.4%; in assay [3], -23.2%; in assay [4], -5.75%; in assay [5] it was -20.6%; in assay [6], -12.2%.

In the case of `O=C(Nc1cccc(S(=O)(=O)F)c1)c1cccc([N+](=O)[O-])c1`, the growth inhibition in assay [1] is 96.5% (active); in assay [2], 94.8% (active); in assay [3] it was 98.5% (active); in assay [4] it was 91.7% (active); in assay [5], 95.6% (active); in assay [6], 96.8% (active).

With `CCOC(=O)N[N+]12CCN(CC1)CC2`, the growth inhibition was 0.45% in assay [1]; -2.65% in assay [2]; 1.95% in assay [3]; -12.9% in assay [4]; -1.2% in assay [5]; -11.1% in assay [6].

As for `COP(=O)(OC)C1(c2ccccc2)C2C3CCC(C3)C21` (stereo unspecified), the growth inhibition in assay [1] was 1.75%; in assay [2] it was 21.7%; in assay [3] it was 2.65%; in assay [4], -7%; in assay [5], 14.8%; in assay [6], 17.8%.
